Our source for the growth values is PubChem BioAssay (NCI).

What all share (assay): NCI-60 one-dose screen, 48 h (100 = growth as untreated, 0 = no growth, -100 = all killed)
Holding throughout (conditions): 10 µM unless noted

For experiment [1], the system named is NCI-H23 lung.
Experiment [2] concerns NCI-H226 lung.
Experiment [3] relates to NCI-H322M lung.
Experiment [4] deals with HOP-62 NSCLC.
Experiment [5] relates to NCI-H460 lung.
The subject of experiment [6] is HOP-92 NSCLC.
For experiment [7], the system named is NCI-H522 lung.
Experiment [8] has as its system A549/ATCC NSCLC.
Experiment [9] has as its system 786-0 renal.
The subject of experiment [10] is COLO 205 colon.
For experiment [11], the system named is DU-145 prostate.
Experiment [12] concerns K-562 leukemia.
Experiment [13] concerns MALME-3M melanoma.
Experiment [14] relates to MDA-MB-231 breast.
The subject of experiment [15] is RXF 393 renal.
For experiment [16], the system named is SF-268 CNS.
Experiment [17] concerns SF-295 CNS.
Experiment [18] deals with SF-539 CNS.
Experiment [19] relates to UACC-257 melanoma.
The subject of experiment [20] is M14 melanoma.

This is part of a sample that, as a whole, favours compounds with a hit. Of some 83,000 tested, about 20% had one in any assay.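 Negative percent growth values reflect cell death: -40 means 40% of the cells present at the start died, and -100 means all died.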 Unmarked numbers belong to inactive results. Calls of active or inactive are those of the source. The calls were made as follows: active = growth percent below 10; inactive = the rest.

Turning to `Fc1cccc(Oc2ccc(Nc3ncnc4ccc(OCCCN5CCOCC5)cc34)cc2Cl)c1`, the growth was 73.5% in experiment [1]; 88.1% in experiment [2]; 37.7% in experiment [3]; 82.5% in experiment [4]; 42.5% in experiment [5]; 54.3% in experiment [6]. For the same compound, the growth in experiment [7] is 43.8%; in experiment [8] it was 48.3%; in experiment [9], 51.9%; in experiment [10], 79.4%; in experiment [11], 52.5%; in experiment [12], 3.55% (active). Besides, the growth in [13] was 24.6%; in experiment [14] it was 61.4%; in [15] it was 55.5%; in [16], 54.4%; in [17], 82.7%; in [18], 88.1%. Also, the growth is 12.5% in [19] and -44% (active) in experiment [20].
For `Ic1ccc(OCCCCn2ccnc2)cc1`, the growth in [1] is 66.6%; in experiment [2], 80.5%; in experiment [3], 85.3%; in experiment [4], 72.3%; in experiment [5], 92.5%; in experiment [6], 34.7%. The growth is 67.4% in experiment [7]; 78.1% in experiment [8]; 83.7% in experiment [9]; 29.3% in experiment [10]; 81.2% in experiment [11]; 37.6% in [12]. The growth in experiment [13] is 1.9% (active); in experiment [14], 68.6%; in [15], 67.1%; in experiment [16], 83.3%; in experiment [17] it was 77.9%; in experiment [18] it was 83.8%. The growth in experiment [19] was 64.3%; in experiment [20], 49.6%.
As for `Nc1ncnc2c1C(c1ccc(Br)cc1)c1sc3c(F)cccc3c1O2` (stereo not given), the growth is 88.5% in experiment [1]; 81.5% in experiment [2]; 95.9% in [3]; 90.1% in experiment [4]; 92.1% in experiment [5]; 91.7% in [6]. The growth is 84.2% in [7]; 99.3% in experiment [8]; 99.9% in experiment [9]; 106% in experiment [10]; 102% in experiment [11]; 99.1% in experiment [12]. Further, the growth in [13] was 127%; in experiment [14], 79.7%; in experiment [15] it was 104%; in experiment [16], 98.9%; in experiment [17] it was 102%; in [18] it was 102%. For the same compound, the results for the growth in experiment [19] and in [20] were 114% and 103%, respectively.
Take `CCN(CC)CCn1c2ccc(OC)cc2c2sc3cc(OC)ccc3c(=O)c21`: the growth in experiment [1] is 23.1%; in [2] it was 71.4%; in experiment [3] it was 29.8%; in experiment [4], 38.1%; in [5], 9.41% (active); in [6] it was 41.7%. For the same compound, the growth was 48.1% in experiment [7]; 19.1% in [8]; 11.1% in experiment [9]; 18.6% in experiment [10]; 44.9% in [11]; 4.61% (active) in [12]. Further, the growth is -27% (active) in experiment [13]; 40.5% in experiment [14]; 12.7% in experiment [15]; 38.5% in experiment [16]; 18.9% in [17]; 22.7% in [18]. For the same compound, the growth in [19] was 41.3%; in experiment [20], -77.9% (active).
As for `CC(C)c1ccc(Cc2cnc(NC(=O)c3cc(Br)cs3)s2)cc1`, the growth was 47.6% in experiment [1]; 24.5% in [2]; 45.6% in experiment [3]; 35.8% in [4]; 13.6% in [5]; 35.7% in [6]. For the same compound, the growth in [7] was -1.16% (active); in experiment [8], 31.4%; in experiment [9], 31.3%; in experiment [10] it was 15.4%; in experiment [11], 38.5%; in experiment [12], 18.2%. The growth is 31.1% in experiment [13]; 55.8% in experiment [14]; -5.08% (active) in experiment [15]; 48.2% in experiment [16]; 9.99% (active) in experiment [17]; 4.75% (active) in [18]. The figures for the growth in [19] and in [20] were 53.4% and 15.8%, respectively.
In the case of `CCNCCNc1cc(-c2ccc(C(F)(F)F)cc2)c(C#N)c2nc3ccccc3n12`, the growth is -83.7% (active) in experiment [1]; -66.1% (active) in experiment [2]; -56.2% (active) in [3]; -67.7% (active) in experiment [4]; -81.4% (active) in [5]; -81.2% (active) in experiment [6]. For the same compound, the growth was -69% (active) in [7]; -76.4% (active) in experiment [8]; -96.2% (active) in experiment [9]; -80.4% (active) in [10]; -95.1% (active) in experiment [11]; -50.9% (active) in experiment [12]. The growth is -78.1% (active) in [13]; -79.8% (active) in experiment [14]; -93.9% (active) in experiment [15]; -75.3% (active) in experiment [16]; -72.5% (active) in experiment [17]; -88% (active) in [18]. Further, the growth was -80.2% (active) in experiment [19] and -82.5% (active) in experiment [20].
For the compound `COc1ccc2c(c1)CC[C@H](O)/C2=C/c1cc(OC)c(OC)c(OC)c1`, the growth in experiment [1] was 30.3%; in [2], 40.8%; in [3], 60.5%; in experiment [4], 34.9%; in [5], 4.68% (active); in experiment [6], 5.25% (active). Also, the growth in experiment [7] is -19.2% (active); in experiment [8] it was 13.7%; in [9], 16.1%; in [10], -48.8% (active); in experiment [11], 0.0757% (active); in [12], 8.97% (active). The growth in experiment [13] was 64%; in [14], 14.5%; in experiment [15] it was 15.5%; in [16], 27.1%; in experiment [17], 8.44% (active); in experiment [18] it was -5.68% (active). Moreover, the figures for the growth in experiment [19] and in experiment [20] were 47.3% and 6.27% (active), respectively.
Consider `Cc1ccc(-c2nc(N3CCCNCC3)c3oc(-c4ccc(C)cc4)nc3n2)cc1`, for which the growth in experiment [1] was 91.1%; in experiment [2], 101%; in experiment [3], 16.5%; in experiment [4], 71.8%; in experiment [5], -37.5% (active); in experiment [6] it was 60.9%. Besides, the growth in experiment [7] was 65%; in [8] it was -62.3% (active); in [9], -96.2% (active); in experiment [10], -71.6% (active); in [11] it was 42%; in [12] it was -76% (active). Further, the growth in experiment [13] is 106%; in experiment [14], -78.8% (active); in experiment [15] it was 80.6%; in experiment [16], 90.2%; in [17] it was 108%; in experiment [18], 73.8%. Besides, the growth was 101% in [19] and -94.7% (active) in experiment [20].
